Results from PubChem BioAssay AID1159580 (chemical genetic matrix, 2015).
Where “and” joins values, the source holds several entries; their conditions need not be identical. Equal values may be shown once. Out of some 5,500 compounds screened, about 2,000 (36%) were called active. Another 18% or so got no clear call; they are omitted. No stated cut-off is given here; in the data, active means normalized growth mostly below about 0.91 (no sharp cut-off); inconclusive means no clear call, values can overlap the other calls; inactive means mostly above about 0.92. This is one part of the list.

Assay: chemical genetic growth profiling, strain panel (AID 1159580);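 further: tested at 20 µM; growth read once vehicle control cultures reached saturation at 30 °C; 1 = growth at the plate median or of vehicle wells; lower values mean less growth of the strain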
Conditions: S. cerevisiae deletion strains, growth OD

Measured: normalized growth

CC(C)(S)[C@@H](N)C(=O)O
inactive: locus YAL013W, strain DEP1, hits give low values 1.02 | locus YAL021C, strain ccr4, hits give low values 1.01 | locus YAL026C, strain drs2, hits give low values 1.01 | locus YAL030W, strain snc1, hits give low values 1.01 | locus YBL061C, strain skt5, hits give low values 1 | locus YBR009C, strain hhf1, hits give low values 0.992 | locus YBR021W, strain FUR4, hits give low values 1.03 | locus YBR023C, strain chs3, hits give low values 1.01 | locus YBR171W, strain sec66, hits give low values 1.01 | locus YBR229C, strain ROT2, hits give low values 1.01 | locus YBR231C, strain swc5, hits give low values 1 | locus YBR279W, strain paf1, hits give low values 0.997 | locus YCL011C, strain gbp2, hits give low values 1 | locus YCL016C, strain dcc1, hits give low values 1 | locus YCL029C, strain bik1, hits give low values 0.991 | locus YCL061C, strain MRC1, hits give low values 1.01 | locus YCL069W, strain vba3, hits give low values 0.993 | locus YCR088W, strain abp1, hits give low values 1.01 | locus YDL005C, strain med2, hits give low values 0.995 | locus YDL035C, strain GPR1, hits give low values 1.01 | locus YDL040C, strain nat1, hits give low values 1 | locus YDL074C, strain BRE1, hits give low values 1.03 | locus YDL101C, strain DUN1, hits give low values 1.03 | locus YDL134C, strain PPH21, hits give low values 1.01 | locus YDL185W, strain tfp1, hits give low values 0.988 | locus YDL192W, strain arf1, hits give low values 0.984 | locus YDR001C, strain nth1, hits give low values 1 | locus YDR069C, strain doa4, hits give low values 0.997 | locus YDR101C, strain arx1, hits give low values 0.986 | locus YDR137W, strain rgp1, hits give low values 1.05 | locus YDR150W, strain NUM1, hits give low values 1.01 | locus YDR159W, strain sac3, hits give low values 0.994 | locus YDR162C, strain NBP2, hits give low values 1 | locus YDR195W, strain ref2 0.997 | locus YDR297W, strain sur2, hits give low values 1.01 | locus YDR318W, strain mcm21, hits give low values 0.994 | locus YDR334W, strain swr1, hits give low values 1.01 | locus YDR335W, strain msn5, hits give low values 0.986 | locus YDR388W, hits give low values 0.991 | locus YDR392W, strain spt3, hits give low values 0.96 | locus YDR502C, strain sam2, hits give low values 0.996 | locus YEL003W, strain gim4, hits give low values 0.995 | locus YEL037C, strain rad23, hits give low values 1 | locus YEL061C, strain CIN8 (second series), hits give low values 0.995 | locus YEL061C, strain CIN8, hits give low values 1.01 | locus YER015W, strain faa2, hits give low values 1.01 | locus YER016W, strain bim1, hits give low values 0.994 | locus YER110C, hits give low values 0.989 | locus YER111C, strain swi4, hits give low values 1.01 | locus YER155C, strain BEM2 (second series), hits give low values 0.985 | locus YER155C, strain BEM2, hits give low values 1.01 | locus YER167W, strain BCK2, hits give low values 1.01 | locus YFR010W, strain ubp6, hits give low values 0.998 | locus YGL078C, strain dbp3, hits give low values 0.991 | locus YGL086W, strain mad1, hits give low values 0.995 | locus YGL167C, strain pmr1, hits give low values 1 | locus YGL173C, strain kem1, hits give low values 1 | locus YGL227W, strain vid30, hits give low values 0.992 | locus YGL240W, strain doc1, hits give low values 1.01 | locus YGL248W, strain PDE1, hits give low values 1.02 | locus YGL253W, strain hxk2, hits give low values 0.993 | locus YGR135W, strain pre9, hits give low values 0.989 | locus YGR252W, strain gcn5, hits give low values 1.01 | locus YHR013C, strain ard1, hits give low values 1 | locus YHR027C, strain rpn1, hits give low values 1.03 | locus YHR030C, strain SLT2, hits give low values 1.01 and 0.999 | locus YHR079C, strain IRE1 (second series), hits give low values 0.987 | locus YHR079C, strain IRE1, hits give low values 0.982 | locus YHR094C, strain hxt1, hits give low values 0.986 | locus YHR129C, strain ARP1, hits give low values 1.01 | locus YHR142W, strain chs7, hits give low values 1.01 | locus YHR200W, strain rpn10, hits give low values 1 | locus YIL066C, strain RNR3, hits give low values 1.01 | locus YIL073C, strain SPO22, hits give low values 0.975 | locus YIL125W, strain kgd1, hits give low values 0.997 | locus YIR030C, strain dcg1, hits give low values 0.989 | locus YJL092W, strain hpr5, hits give low values 1 | locus YJL095W, strain BCK1 (second series), hits give low values 1 | locus YJL095W, strain BCK1, hits give low values 1.05 and 1 | locus YJL115W, strain asf1, hits give low values 0.995 | locus YJL129C, strain trk1, hits give low values 0.987 | locus YJL134W, strain LCB3, hits give low values 1.01 | locus YJL154C, strain vps35, hits give low values 0.994 | locus YJL164C, strain tpk1, hits give low values 1.01 | locus YJL166W, strain qcr8, hits give low values 1.01 | locus YJL168C, strain set2, hits give low values 0.999 | locus YJL187C, strain SWE1 (second series), hits give low values 1.01 | locus YJL187C, strain SWE1, hits give low values 1
